# Columns and labels:
# Experiment in all cases: DAPPL (digital affinity profiling via proximity ligation, sequencing); 10 mM Tris-HCl pH 7.5, 50 mM NaCl, 1 mM DTT, 4% glycerol, room temperature, 30 min; GST-TFs on glutathione beads, 16-mer random dsDNA library, 0.1% formaldehyde crosslink after washing; high values mean tight binding
# FLI1 = target: T1, FLI1 (Homo sapiens, UniProt Q01543 1-452); conditions: protein: recombinant; tags: N-terminal GST; dsDNA, one strand shown
# T1 sequence: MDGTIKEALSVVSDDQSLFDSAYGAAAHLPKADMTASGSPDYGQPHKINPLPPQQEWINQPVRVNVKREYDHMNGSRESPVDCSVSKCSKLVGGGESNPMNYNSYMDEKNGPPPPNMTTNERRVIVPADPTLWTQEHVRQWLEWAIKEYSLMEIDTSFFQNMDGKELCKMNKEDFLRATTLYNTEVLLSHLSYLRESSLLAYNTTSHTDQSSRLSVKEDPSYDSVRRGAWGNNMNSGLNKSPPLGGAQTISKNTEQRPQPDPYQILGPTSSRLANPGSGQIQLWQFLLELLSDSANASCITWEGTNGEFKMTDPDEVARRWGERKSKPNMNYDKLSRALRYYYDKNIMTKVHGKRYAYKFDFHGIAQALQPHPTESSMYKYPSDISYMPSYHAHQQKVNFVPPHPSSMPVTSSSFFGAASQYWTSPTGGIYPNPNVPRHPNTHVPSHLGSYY
# Summary of the method: (§1)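 Human transcription factors fused to GST were expressed in yeast, captured on glutathione beads, given DNA barcodes and pooled with a GST-only negative control. Pools were incubated with 200 nmole of a 16-mer random double-stranded DNA library in Tris/NaCl/DTT/glycerol buffer at room temperature for 30 min. They were then washed, crosslinked with 0.1% formaldehyde, proximity-ligated (BsaI/T4 ligase, 1 h, 37 °C), PCR-amplified and sequenced on an Illumina NextSeq500. Binding signal is each 6-mer's read frequency for a factor divided by its frequency for the GST control.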
# ELK1 = target: T2, ELK1 (Homo sapiens, UniProt P19419 1-428); conditions: protein: recombinant; tags: N-terminal GST; dsDNA, one strand shown
# T2 sequence: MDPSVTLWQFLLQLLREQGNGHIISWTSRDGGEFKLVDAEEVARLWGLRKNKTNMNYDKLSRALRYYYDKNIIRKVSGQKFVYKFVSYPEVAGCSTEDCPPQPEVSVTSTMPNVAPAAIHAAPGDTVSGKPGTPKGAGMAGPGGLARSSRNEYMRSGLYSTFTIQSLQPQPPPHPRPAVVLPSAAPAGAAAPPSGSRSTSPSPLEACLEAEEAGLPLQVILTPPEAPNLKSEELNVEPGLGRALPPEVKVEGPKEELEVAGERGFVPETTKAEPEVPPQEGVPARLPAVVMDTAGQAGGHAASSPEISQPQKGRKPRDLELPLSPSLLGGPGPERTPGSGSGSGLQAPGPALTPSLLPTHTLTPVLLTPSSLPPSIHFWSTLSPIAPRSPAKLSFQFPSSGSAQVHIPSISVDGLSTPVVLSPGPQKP
# Summary of the method: as §1
# GABPA = target: T3, GABPA (Homo sapiens, UniProt Q06546 1-454); conditions: protein: recombinant; tags: N-terminal GST; dsDNA, one strand shown
# T3 sequence: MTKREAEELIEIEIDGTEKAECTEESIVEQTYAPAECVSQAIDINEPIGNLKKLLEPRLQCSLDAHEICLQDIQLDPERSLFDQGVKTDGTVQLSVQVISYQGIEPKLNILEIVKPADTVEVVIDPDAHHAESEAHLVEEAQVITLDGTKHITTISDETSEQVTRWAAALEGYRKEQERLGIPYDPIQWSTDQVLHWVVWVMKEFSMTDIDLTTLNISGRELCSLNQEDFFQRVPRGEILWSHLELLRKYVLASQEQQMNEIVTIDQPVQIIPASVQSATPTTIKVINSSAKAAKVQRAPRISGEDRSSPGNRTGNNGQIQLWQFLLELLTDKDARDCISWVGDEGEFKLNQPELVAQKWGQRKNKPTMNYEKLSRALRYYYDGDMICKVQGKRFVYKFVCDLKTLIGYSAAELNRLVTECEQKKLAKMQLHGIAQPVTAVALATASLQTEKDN
# Summary of the method: as §1
# ERG = target: T4, ERG (Homo sapiens, UniProt P11308 1-479); conditions: protein: recombinant; tags: N-terminal GST; dsDNA, one strand shown
# T4 sequence: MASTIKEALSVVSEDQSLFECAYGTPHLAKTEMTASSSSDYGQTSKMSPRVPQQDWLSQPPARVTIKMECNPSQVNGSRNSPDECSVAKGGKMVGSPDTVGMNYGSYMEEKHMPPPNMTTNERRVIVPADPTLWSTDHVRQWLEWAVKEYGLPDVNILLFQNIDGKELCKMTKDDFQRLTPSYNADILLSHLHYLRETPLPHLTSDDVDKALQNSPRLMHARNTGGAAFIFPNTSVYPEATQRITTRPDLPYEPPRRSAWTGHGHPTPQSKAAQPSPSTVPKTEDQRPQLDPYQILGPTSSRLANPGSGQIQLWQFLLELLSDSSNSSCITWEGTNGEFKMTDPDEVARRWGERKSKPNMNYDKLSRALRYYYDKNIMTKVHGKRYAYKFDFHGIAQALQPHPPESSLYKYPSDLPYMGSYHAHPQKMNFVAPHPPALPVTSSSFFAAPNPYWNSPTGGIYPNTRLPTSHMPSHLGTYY
# Summary of the method: as §1
# ELF1 = ELF1 (Homo sapiens, UniProt P32519 1-619); conditions: protein: recombinant; tags: N-terminal GST; dsDNA, one strand shown
# Summary of the method: as §1
# EHF = target: T5, EHF (Homo sapiens, UniProt Q9NZC4 1-300); conditions: protein: recombinant; tags: N-terminal GST; dsDNA, one strand shown
# T5 sequence: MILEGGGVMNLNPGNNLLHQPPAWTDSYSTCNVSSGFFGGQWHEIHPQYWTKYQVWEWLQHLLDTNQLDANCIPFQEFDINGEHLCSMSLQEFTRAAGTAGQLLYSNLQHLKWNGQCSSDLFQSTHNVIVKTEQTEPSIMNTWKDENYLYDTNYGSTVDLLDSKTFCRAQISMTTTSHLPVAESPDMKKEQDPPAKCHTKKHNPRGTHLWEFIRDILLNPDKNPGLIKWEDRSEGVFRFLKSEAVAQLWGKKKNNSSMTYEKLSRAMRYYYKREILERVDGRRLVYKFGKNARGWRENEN
# Summary of the method: as §1
# SPI1 = SPI1 (Homo sapiens, UniProt P17947 1-270); conditions: protein: recombinant; tags: N-terminal GST; dsDNA, one strand shown
# Summary of the method: as §1
# SPIB = SPIB (Homo sapiens, UniProt Q01892 1-262); conditions: protein: recombinant; tags: N-terminal GST; dsDNA, one strand shown
# Summary of the method: as §1
# ELK3 = target: T6, ELK3 (Homo sapiens, UniProt P41970 1-407); conditions: protein: recombinant; tags: N-terminal GST; dsDNA, one strand shown
# T6 sequence: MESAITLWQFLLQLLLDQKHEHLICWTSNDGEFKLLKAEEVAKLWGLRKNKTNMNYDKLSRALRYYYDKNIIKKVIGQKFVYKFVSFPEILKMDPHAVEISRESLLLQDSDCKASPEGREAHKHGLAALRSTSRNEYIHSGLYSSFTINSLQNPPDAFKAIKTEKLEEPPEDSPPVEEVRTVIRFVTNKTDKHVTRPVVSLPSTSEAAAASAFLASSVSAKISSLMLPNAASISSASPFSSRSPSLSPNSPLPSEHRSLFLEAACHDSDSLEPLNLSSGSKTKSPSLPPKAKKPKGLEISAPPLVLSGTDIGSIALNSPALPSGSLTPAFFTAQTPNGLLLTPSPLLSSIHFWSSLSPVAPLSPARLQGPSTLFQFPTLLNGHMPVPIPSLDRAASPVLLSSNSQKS
# Summary of the method: as §1
# FEV = target: T7, FEV (Homo sapiens, UniProt Q99581 1-238); conditions: protein: recombinant; tags: N-terminal GST; dsDNA, one strand shown
# T7 sequence: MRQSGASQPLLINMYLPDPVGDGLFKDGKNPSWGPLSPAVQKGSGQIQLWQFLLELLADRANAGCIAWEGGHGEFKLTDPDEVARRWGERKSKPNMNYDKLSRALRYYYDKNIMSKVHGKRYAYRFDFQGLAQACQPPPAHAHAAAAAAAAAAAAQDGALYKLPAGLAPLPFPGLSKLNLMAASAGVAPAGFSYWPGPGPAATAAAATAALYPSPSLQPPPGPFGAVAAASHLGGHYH
# Summary of the method: as §1
# ETV5 = ETV5 (Homo sapiens, UniProt P41161 1-510); conditions: protein: recombinant; tags: N-terminal GST; dsDNA, one strand shown
# Summary of the method: as §1
# HSF1 = HSF1 (Homo sapiens, UniProt Q00613 1-529); conditions: protein: recombinant; tags: N-terminal GST; chain copies: 3; dsDNA, one strand shown
# Summary of the method: as §1
# SPIC = target: T8, SPIC (Homo sapiens, UniProt Q8N5J4 1-248); conditions: protein: recombinant; tags: N-terminal GST; dsDNA, one strand shown
# T8 sequence: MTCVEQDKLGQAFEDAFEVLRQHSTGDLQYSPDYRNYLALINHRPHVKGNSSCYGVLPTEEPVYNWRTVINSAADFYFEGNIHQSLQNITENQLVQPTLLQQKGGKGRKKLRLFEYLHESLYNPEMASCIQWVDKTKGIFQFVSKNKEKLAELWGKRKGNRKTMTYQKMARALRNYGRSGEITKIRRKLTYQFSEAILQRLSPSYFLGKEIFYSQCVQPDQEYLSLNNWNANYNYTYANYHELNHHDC
# Summary of the method: as §1
# ELF4 = ELF4 (Homo sapiens, UniProt Q99607 1-663); conditions: protein: recombinant; tags: N-terminal GST; dsDNA, one strand shown
# Summary of the method: as §1
# ELK4 = target: T9, ELK4 (Homo sapiens, UniProt P28324-2 1-405); conditions: protein: recombinant; tags: N-terminal GST; dsDNA, one strand shown
# T9 sequence: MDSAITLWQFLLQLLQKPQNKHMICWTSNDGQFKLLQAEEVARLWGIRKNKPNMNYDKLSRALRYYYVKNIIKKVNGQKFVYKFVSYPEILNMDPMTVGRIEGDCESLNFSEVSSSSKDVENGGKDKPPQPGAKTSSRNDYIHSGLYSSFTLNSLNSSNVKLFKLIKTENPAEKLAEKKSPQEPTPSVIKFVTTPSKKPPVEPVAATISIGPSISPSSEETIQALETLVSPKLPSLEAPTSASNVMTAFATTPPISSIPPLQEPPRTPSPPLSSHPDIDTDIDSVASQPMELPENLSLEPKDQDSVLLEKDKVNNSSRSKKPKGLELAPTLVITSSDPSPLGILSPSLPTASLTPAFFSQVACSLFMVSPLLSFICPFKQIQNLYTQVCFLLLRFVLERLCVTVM
# Summary of the method: as §1
# ETV2 = target: T10, ETV2 (Homo sapiens, UniProt O00321 1-342); conditions: protein: recombinant; tags: N-terminal GST; dsDNA, one strand shown
# T10 sequence: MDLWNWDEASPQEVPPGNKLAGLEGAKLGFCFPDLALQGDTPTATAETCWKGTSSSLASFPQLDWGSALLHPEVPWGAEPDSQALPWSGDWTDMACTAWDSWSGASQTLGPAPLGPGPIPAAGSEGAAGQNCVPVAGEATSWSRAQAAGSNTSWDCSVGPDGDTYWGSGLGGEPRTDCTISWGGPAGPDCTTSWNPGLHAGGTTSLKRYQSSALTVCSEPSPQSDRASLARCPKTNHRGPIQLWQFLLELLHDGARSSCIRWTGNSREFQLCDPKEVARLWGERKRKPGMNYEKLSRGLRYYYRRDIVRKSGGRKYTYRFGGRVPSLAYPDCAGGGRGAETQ
# Summary of the method: as §1
# ELF3 = target: T11, ELF3 (Homo sapiens, UniProt P78545 1-371); conditions: protein: recombinant; tags: N-terminal GST; dsDNA, one strand shown
# T11 sequence: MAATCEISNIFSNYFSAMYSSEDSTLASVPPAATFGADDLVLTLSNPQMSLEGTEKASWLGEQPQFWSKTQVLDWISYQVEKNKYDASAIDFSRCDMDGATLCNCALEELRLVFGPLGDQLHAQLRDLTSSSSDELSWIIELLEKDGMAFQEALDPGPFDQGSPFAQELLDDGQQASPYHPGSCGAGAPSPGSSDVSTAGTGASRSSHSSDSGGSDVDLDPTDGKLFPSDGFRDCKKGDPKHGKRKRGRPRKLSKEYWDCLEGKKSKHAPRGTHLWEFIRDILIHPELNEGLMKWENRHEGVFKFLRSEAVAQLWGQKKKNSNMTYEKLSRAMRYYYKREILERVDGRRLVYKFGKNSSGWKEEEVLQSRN
# Summary of the method: as §1
# CRX = CRX (Homo sapiens, UniProt O43186 1-299); conditions: protein: recombinant; tags: N-terminal GST; dsDNA, one strand shown
# Summary of the method: as §1
# ETV1 = ETV1 (Homo sapiens, UniProt P50549 1-477); conditions: protein: recombinant; tags: N-terminal GST; dsDNA, one strand shown
# Summary of the method: as §1
# ELF4, sequence (Q99607 whole entry): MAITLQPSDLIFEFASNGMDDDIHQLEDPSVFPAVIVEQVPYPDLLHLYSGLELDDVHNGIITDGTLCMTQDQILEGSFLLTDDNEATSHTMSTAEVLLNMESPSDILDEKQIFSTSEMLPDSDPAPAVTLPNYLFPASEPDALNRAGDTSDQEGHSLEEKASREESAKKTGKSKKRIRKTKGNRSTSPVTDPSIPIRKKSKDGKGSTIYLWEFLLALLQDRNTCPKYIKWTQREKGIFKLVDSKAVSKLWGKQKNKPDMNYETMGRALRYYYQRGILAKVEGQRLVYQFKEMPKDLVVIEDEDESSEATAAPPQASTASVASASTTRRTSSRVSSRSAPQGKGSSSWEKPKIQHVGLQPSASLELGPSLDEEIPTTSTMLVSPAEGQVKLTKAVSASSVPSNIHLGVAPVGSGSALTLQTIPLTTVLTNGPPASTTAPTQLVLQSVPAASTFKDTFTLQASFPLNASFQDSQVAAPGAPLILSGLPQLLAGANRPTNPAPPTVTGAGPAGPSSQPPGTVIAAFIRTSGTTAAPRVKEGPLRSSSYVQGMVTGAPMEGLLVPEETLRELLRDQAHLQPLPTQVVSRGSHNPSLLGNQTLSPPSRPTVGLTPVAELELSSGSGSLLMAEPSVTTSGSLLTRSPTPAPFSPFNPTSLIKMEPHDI
# SPIB, sequence (Q01892 whole entry): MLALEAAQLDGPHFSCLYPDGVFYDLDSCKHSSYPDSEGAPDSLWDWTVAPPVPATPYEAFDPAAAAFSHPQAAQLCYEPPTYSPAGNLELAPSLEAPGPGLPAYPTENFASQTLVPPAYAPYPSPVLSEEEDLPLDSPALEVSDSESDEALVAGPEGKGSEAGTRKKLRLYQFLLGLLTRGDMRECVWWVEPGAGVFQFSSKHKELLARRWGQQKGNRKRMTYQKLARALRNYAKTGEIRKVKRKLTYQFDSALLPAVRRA
# ETV1, sequence (P50549 whole entry): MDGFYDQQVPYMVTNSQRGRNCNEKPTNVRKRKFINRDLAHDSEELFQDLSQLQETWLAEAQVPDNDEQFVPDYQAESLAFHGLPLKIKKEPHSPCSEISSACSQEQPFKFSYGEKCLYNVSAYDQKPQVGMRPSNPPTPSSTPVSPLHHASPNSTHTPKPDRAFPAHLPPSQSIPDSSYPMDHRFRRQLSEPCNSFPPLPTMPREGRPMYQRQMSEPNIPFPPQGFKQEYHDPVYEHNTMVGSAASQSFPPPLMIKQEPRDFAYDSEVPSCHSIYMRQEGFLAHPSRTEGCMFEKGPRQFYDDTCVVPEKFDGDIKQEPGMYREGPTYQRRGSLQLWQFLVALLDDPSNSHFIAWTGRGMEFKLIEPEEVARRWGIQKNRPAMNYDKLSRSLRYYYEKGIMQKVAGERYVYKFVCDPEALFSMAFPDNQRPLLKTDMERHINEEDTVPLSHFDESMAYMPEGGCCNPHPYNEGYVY
# ETV5, sequence (P41161 whole entry): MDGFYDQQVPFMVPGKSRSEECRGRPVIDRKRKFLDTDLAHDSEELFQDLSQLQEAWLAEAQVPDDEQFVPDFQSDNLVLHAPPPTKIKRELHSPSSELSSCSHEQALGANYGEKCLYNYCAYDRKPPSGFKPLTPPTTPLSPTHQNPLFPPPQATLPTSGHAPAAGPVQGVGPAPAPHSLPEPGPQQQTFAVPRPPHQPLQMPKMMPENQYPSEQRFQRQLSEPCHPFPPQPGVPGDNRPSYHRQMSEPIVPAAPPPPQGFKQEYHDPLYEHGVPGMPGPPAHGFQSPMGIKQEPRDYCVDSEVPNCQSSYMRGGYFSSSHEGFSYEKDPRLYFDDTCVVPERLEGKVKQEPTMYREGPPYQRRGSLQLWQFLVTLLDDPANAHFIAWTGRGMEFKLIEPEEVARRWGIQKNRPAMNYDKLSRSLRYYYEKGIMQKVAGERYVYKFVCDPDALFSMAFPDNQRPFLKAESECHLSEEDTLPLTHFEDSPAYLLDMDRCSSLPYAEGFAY
# CRX, sequence (O43186 whole entry): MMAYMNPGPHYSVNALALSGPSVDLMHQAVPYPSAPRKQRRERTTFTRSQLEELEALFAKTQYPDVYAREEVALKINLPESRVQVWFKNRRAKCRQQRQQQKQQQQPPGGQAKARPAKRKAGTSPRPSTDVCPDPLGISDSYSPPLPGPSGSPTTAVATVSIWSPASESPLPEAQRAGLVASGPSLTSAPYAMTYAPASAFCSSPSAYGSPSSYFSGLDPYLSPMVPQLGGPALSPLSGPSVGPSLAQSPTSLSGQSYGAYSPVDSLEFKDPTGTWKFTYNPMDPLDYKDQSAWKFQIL
# HSF1, sequence (Q00613 whole entry): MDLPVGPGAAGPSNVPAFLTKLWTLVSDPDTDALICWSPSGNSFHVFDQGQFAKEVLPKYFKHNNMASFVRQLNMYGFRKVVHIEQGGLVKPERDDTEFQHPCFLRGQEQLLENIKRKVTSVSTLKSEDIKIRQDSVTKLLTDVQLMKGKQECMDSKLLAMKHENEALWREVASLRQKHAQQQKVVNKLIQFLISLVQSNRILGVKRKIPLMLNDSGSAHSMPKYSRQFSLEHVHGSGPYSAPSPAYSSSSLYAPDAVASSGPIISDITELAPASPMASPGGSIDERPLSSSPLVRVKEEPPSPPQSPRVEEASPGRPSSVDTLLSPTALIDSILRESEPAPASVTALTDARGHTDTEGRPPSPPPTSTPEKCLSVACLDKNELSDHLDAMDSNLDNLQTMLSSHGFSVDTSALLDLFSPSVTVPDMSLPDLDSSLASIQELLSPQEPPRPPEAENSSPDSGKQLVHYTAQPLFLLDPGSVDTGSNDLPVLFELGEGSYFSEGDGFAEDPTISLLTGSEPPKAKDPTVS
# ELF1, sequence (P32519 whole entry): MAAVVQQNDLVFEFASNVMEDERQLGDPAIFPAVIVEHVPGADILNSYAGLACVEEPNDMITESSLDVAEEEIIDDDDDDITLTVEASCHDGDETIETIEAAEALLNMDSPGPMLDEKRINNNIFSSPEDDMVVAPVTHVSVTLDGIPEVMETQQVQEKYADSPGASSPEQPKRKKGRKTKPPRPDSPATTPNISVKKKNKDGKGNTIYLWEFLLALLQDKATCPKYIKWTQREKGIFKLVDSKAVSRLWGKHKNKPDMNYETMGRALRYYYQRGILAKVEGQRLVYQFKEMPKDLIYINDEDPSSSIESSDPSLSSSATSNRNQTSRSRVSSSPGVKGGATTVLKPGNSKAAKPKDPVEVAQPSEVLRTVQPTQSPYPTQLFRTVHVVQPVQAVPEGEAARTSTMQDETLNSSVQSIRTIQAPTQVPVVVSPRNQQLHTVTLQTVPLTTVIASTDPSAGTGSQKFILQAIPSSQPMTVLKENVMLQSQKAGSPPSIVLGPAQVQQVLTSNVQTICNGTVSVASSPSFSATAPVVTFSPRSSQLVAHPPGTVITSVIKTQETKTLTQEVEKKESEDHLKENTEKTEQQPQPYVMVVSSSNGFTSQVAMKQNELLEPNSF
sequence,measurement,setting,value
AAGATG,binding signal,FLI1,"1.17 fold enrichment (6-mer frequency, TF over GST control)"
same,binding signal,ELK1,"1.17 fold enrichment (6-mer frequency, TF over GST control)"
same,binding signal,GABPA,"1.11 fold enrichment (6-mer frequency, TF over GST control)"
same,binding signal,ERG,"1.11 fold enrichment (6-mer frequency, TF over GST control)"
same,binding signal,ELF1,"1.09 fold enrichment (6-mer frequency, TF over GST control)"
same,binding signal,EHF,"1.1 fold enrichment (6-mer frequency, TF over GST control)"
same,binding signal,SPI1,"1.09 fold enrichment (6-mer frequency, TF over GST control)"
same,binding signal,SPIB,"1.16 fold enrichment (6-mer frequency, TF over GST control)"
same,binding signal,ELK3,"1.19 fold enrichment (6-mer frequency, TF over GST control)"
same,binding signal,FEV,"1.01 fold enrichment (6-mer frequency, TF over GST control)"
same,binding signal,ETV5,"1.14 fold enrichment (6-mer frequency, TF over GST control)"
same,binding signal,HSF1,"1.19 fold enrichment (6-mer frequency, TF over GST control)"
same,binding signal,SPIC,"1.1 fold enrichment (6-mer frequency, TF over GST control)"
same,binding signal,ELF4,"1.24 fold enrichment (6-mer frequency, TF over GST control)"
same,binding signal,ELK4,"1.22 fold enrichment (6-mer frequency, TF over GST control)"
same,binding signal,ETV2,"1.13 fold enrichment (6-mer frequency, TF over GST control)"
same,binding signal,ELF3,"1.19 fold enrichment (6-mer frequency, TF over GST control)"
same,binding signal,CRX,"1.27 fold enrichment (6-mer frequency, TF over GST control)"
same,binding signal,ETV1,"1.12 fold enrichment (6-mer frequency, TF over GST control)"

# Reference: article PMC7862700, “An all-to-all approach to the identification of sequence-specific readers for epigenetic DNA modifications on cytosine”
